Laboratory results as given in PubChem BioAssay AID1508600 (Functional Genomics Laboratory (NCATS/FGL), 2020).
Hit rate of the full screen: of about 53,000 sequences, about 3,700 (7%) were called active.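 The calls were made as follows: active = gene knockdowns whose robust z-score for IL-1 alpha signal is at least 2 or at most -2, so actives lie on both sides; inactive = the rest.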 The sample as a whole holds a higher share of actives than the screen did.

Assay: Components of the Cytosolic LPS Sensing Pathway: Gene Identification via Genome-wide siRNA Screen;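 also: robust z of the log signal after scaling to non-targeting control siRNA wells of the plate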
Settings: RAW264.7 macrophages, IL-1a HTRF, actives lie on both sides, screened at 100 nM (by protocol), cells primed 5 h with Pam3CSK4 first
Method in brief: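 Using IL-1a HTRF as read-out, the screen measured release from RAW264.7 cells after 48h siRNA knockdown (100 nM), 5 h Pam3CSK4 priming and 24 h cytosolic LipidA. Values were expressed relative to negative-control wells as robust z-scores.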

z-score, inactive:
GGAACCUUUCAGAAAUAUATT against Calhm5 -0.53
CGCAUCAUAAUGAUUGUGATT against Matn2 -0.269
GGCUAAUACAUAAAGUAGUTT against 4930515G01Rik 0.452
GGAGGAUGCAAUUUUUAACTT against Sult1e1 0.771
GCUCUUGCUACUUUUUUCUTT against Olfr823 -0.108
GGGAAACAUCUUCCUAUCCTT against Serpina12 -0.958
CCCAUCCAAGAUUUGAUUUTT against 2310002L09Rik 1.89
AAGAAUACUCAGAUCAGUUTT against Magee2 0.111
GGUGGUCUACAGAAAAUUCTT against Ncf1 -0.908
GCUAUGUGUACAGCUGCUGTT against Vmn1r62 0.21
GGUACUGUCGGUAUCCCACTT against Gcc1 -1.62
CCACAAAGAAUGCAUUACUTT against Eml3 -0.912
CCGUUAGAGCUGUUAUUUUTT against Olfr556 0.959
CCUGCAUUAGCAUGUUAGGTT against Gfral -0.483
GGUUAUUCUGGUACAGGUUTT against Fndc3a 0.191
GGAGAAGACACAGAGAACCTT against Pkd2l1 0.645
GGGAGACCCAAUGUCAUCATT against Dtx3 -1.25
GGCAGAACUACUUUUAUAGTT against Cldn17 0.436
GCCCAGGUCUAAUGUCUAATT against Tac4 0.234
GGGUGGGAGACGAAGAUAATT against Usp17lf -0.12
GGAACAUCCAGUCUCUCACTT against Fbxo31 0.244
GGUAUUAGAAGAUAAUGACTT against Akt3 -1.12
GCCAAUAAGAACAACGAUGTT against Des 0.732
CCUGAUGCACUACUCGUCUTT against Dmbx1 -0.131
GGACAUGGCUUUAUAACCUTT against Dcdc5 0.256

z-score, active:
GGCCAAGAUUAGAUUGCUUTT against Senp2 2.57
CCAAUUCACUUAGGAGCUGTT against Psma4 -2.1
GGACUCAAACGACACAUGCTT against Eci2 2.42
GCCACAUAAGGUUGUUCCCTT against Gamt 2.9
GCUUUAAUUGUGAAAGCACTT against Miga1 -2.26
